# Measured values from PubChem BioAssay (Tox21).
# A number with no mark means an inactive call. Inconclusive results are not listed. A call without a number means that no potency is given here. Active and inactive are the calls of the source. Unless noted, calls follow the shape of the dose curve; as a rule, active = well fitted curve in the direction sought with a large enough effect in the repeat runs; inconclusive = weak or mixed curves; inactive = no such curve, though single readings can be large; an effect the other way counts as inactive or inconclusive.
# Assays:
# [1] = target: Estrogen receptor (Homo sapiens) (UniProt P03372); experiment: qHTS assay to identify small molecule antagonists of the estrogen receptor alpha (ER-alpha) signaling pathway using the BG1 cell line in the presence of 0.1 nM 17-beta-estradiol (AID 1259244); also: nearly all actives have a fitted effect of over 50% in size
# Procedure, shortened: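 Estradiol at 0.1 nM (final) stimulates the endogenous ER-alpha of VM7Luc4E2 cells carrying an ERE-driven luciferase; compounds are co-incubated 22 h at 37C and luciferase output quantified by luminescence.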
# [2] = qHTS assay to identify small molecule HDAC inhibitors - cell viability counter screen (AID 1259365); also: series mostly up to about 92 µM; nearly all actives have a fitted effect of over 50% in size
# Procedure, shortened: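 Following a 2hr exposure of overnight-plated wild-type HCT-116 cells to DMSO-delivered compounds, CellTiter-Glo was added and luminescence recorded after 30min at room temperature.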
# [3] = qHTS assay to identify small molecule agonists of the sonic hedgehog signaling (Shh) pathway - cell viability counter screen (AID 1259366); also: nearly all actives have a fitted effect of over 50% in size
# Procedure, shortened: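 After a 4hr attachment at 37C, NIH/3T3 cells bearing an integrated Gli1-driven luciferase reporter were dosed with compounds. Treatment lasted 24hr, with the final hour including CellTiter-Fluor for a fluorescence viability measurement.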
# [4] = qHTS assay to identify small molecule antagonists of the sonic hedgehog signaling (Shh) pathway - cell viability counter screen (AID 1259367); also: nearly all actives have a fitted effect of over 55% in size
# Procedure, shortened: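 Seed 3T3 Gli1-Luc cells at 2,000 per well; incubate 4 hr; add compound in DMSO, then conditioned medium; incubate at 37C with 5% CO2; add CellTiter-Fluor after 23 hr; read fluorescence 1 hr later.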
# [5] = qHTS assay to identify small molecule agonists of the sonic hedgehog signaling (Shh) pathway (AID 1259368; calls by dose curve;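 also: NIH/3T3-derived 3T3Gli1-Luc cells carrying a stable Gli1-driven firefly luciferase reporter; series mostly up to about 92 µM; nearly all actives have a fitted effect of over 15% in size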)
# Procedure, shortened: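 A Gli1 transcriptional response element controlled firefly luciferase in 3T3Gli1-Luc cells. Compounds and a positive control were added 4 hr after plating, and cells were incubated a further 24 hr at 37 C before luminescence detection.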
# [6] = qHTS assay to identify small molecule antagonists of the sonic hedgehog signaling (Shh) pathway (AID 1259369; calls by dose curve; also: nearly all actives have a fitted effect of over 45% in size; also: potency is read from the fitted curve at half-maximal effect)
# Procedure, shortened: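 For antagonist detection, the reporter line received test compounds together with conditioned medium, incubated 24hr at 37 C, 5% CO2, then luminescence was recorded following 30min room-temperature luciferase reagent incubation.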
# [7] = target: Estrogen receptor beta (Homo sapiens) (UniProt Q92731); experiment: qHTS assay to identify small molecule agonists of the estrogen receptor beta (ER-beta) signaling pathway (AID 1259377; active = well fitted activation curve with a large enough effect in the signal ratio in the repeat runs, not every such curve was filed as active; the % refers to the signal ratio)
# Procedure, shortened: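 In HEK293T cells bearing a UAS-beta-lactamase reporter under ER-beta control, DMSO-delivered compounds were incubated for 16 hr at 37C. Activity was detected as fluorescence 2 hours after LiveBLAzer B/G FRET substrate addition.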
# [8] = target: Estrogen receptor beta (Homo sapiens) (UniProt Q92731); experiment: qHTS assay to identify small molecule antagonists of the estrogen receptor beta (ER-beta) signaling pathway (AID 1259378; active = well fitted inhibition curve with a large enough effect in the signal ratio in the repeat runs, not every such curve was filed as active; the % refers to the signal ratio)
# Procedure, shortened: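 ER-beta-UAS-bla HEK293T cells in 2% charcoal-stripped FBS medium treated with compound plus 1nM final 17-beta-estradiol for 16 hr at 37C. Beta-lactamase reporter read by FRET substrate fluorescence after 2 hours at room temperature.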
# [9] = qHTS assay to identify small molecule agonists of the androgen receptor (AR) signaling pathway in the presence of an antagonist - cell viability counter screen (AID 1259379); also: nearly all actives have a fitted effect of over 25% in size; also: potency is read from the fitted curve at half-maximal effect
# Procedure, shortened: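 Seed MDA-kb2 at 3,000 cells/well; incubate 5 hr, 37C, 0% CO2. Add nilutamide to 3.0uM final, then pin compounds at 15 concentrations. Incubate 16 hr. Add CellTiter-Fluor at 15 hr, read fluorescence after 1 hr.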
# [10] = qHTS assay to identify small molecule agonists of the estrogen receptor beta (ER-beta) signaling pathway - cell viability counter screen (AID 1259380); also: nearly all actives have a fitted effect of over 30% in size; also: potency is read from the fitted curve at half-maximal effect
# Procedure, shortened: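 CellTiter-Glo read, 30 min RT, same wells as bla assay; cells ER-beta-UAS-bla HEK293T; 16 hr compound, 37C; medium 2% charcoal-stripped FBS.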
# [11] = target: Androgen receptor (Homo sapiens) (UniProt P10275); experiment: qHTS assay to identify small molecule agonists of the androgen receptor (AR) signaling pathway in the presence of an antagonist (AID 1259381; calls by dose curve; also: nearly all actives have a fitted effect of over 15% in size)
# Procedure, shortened: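 Test compounds at 15 concentrations were incubated for 16hr with MDA-kb2 reporter cells in presence of 3.0uM nilutamide (final). Signal: ONE-Glo luciferase luminescence.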
# [12] = qHTS assay to identify small molecule antagonists of the estrogen receptor beta (ER-beta) signaling pathway - cell viability counter screen (AID 1259382); also: series mostly up to about 92 µM; nearly all actives have a fitted effect of over 55% in size
# Procedure, shortened: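 In this multiplexed counter screen, cells were seeded at 2,000 per well in medium with 2% charcoal-stripped FBS and incubated 6 hr before compound and 1nM final E2 were added. Sixteen hours later, ATP-based luminescence reported viability.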
# [13] = target: Estrogen receptor (Homo sapiens) (UniProt P03372); experiment: qHTS assay to identify small molecule agonists of the estrogen receptor alpha (ER-alpha) signaling pathway in the presence of an antagonist (AID 1259383; calls by dose curve; also: top concentration of the series differs between compounds; nearly all actives have a fitted effect of over 15% in size)
# Procedure, shortened: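 Stably transfected VM7Luc4E2 reporter cells, kept 5 days in charcoal-stripped serum, received ICI-182,780 at 10.0nM final before compound addition. Following 22hr incubation at 37C and 5% CO2, luciferase signal was read by luminescence.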
# [14] = qHTS assay to identify small molecule agonists or antagonists of the thyroid stimulating hormone receptor (TSHR) signaling pathway - wild type cell line counter screen (AID 1259384; calls by dose curve)
# Procedure, shortened: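 Wild-type Hek293 cells, 800/well, 18 h at 37C, then compound with Ro20-1724 for 30 min RT. cAMP by HTRF (cAMP-d2/anti-cAMP cryptate), 1 h RT, fluorescence read. 15 concentrations, triplicates.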
# [15] = target: Thyrotropin receptor (Homo sapiens) (UniProt P16473); experiment: qHTS assay to identify small molecule antagonists of the thyroid stimulating hormone receptor (TSHR) signaling pathway (AID 1259385; calls by dose curve; also: nearly all actives have a fitted effect of over 20% in size; also: potency is read from the fitted curve at half-maximal effect)
# Procedure, shortened: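 TSHR-HEK293 cells (800/well) plated 18 h, then compounds with Ro20-1724 and TSH at 1.5 ng/mL final, 30 min at room temperature. cAMP quantified by HTRF (cAMP-d2/anti-cAMP-cryptate, 1 h); 15 concentrations in triplicate.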
# [16] = qHTS assay to identify small molecule agonists of the estrogen receptor alpha (ER-alpha) signaling pathway in the presence of an antagonist - cell viability counter screen (AID 1259386);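 also: series mostly up to about 92 µM; cells exposed to compounds for 22 h at 37 °C before the viability read; nearly all actives have a fitted effect of over 30% in size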
# Procedure, shortened: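 Viability counter screen using VM7Luc4E2 (full-length ER-alpha, four ERE-luciferase). The cells were treated with compounds alongside ICI-182,780 10.0nM for 22hr, and live-cell protease fluorescence was quantified with CellTiter-Fluor.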
# [17] = target: Progesterone receptor (Homo sapiens) (UniProt P06401); experiment: qHTS assay to identify small molecule agonists of the progesterone receptor (PR) signaling pathway (AID 1346784; calls by dose curve; also: nearly all actives have a fitted effect of over 30% in size)
# Procedure, shortened: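 Using charcoal-stripped serum (2%) to limit endogenous steroids, PR-UAS-bla HEK 293T cells received compounds for 16 hr at 37C after 6 hr plating; beta-lactamase FRET fluorescence was recorded following 2 hr substrate loading at room temperature.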
# [18] = target: Progesterone receptor (Homo sapiens) (UniProt P06401); experiment: qHTS assay to identify small molecule antagonists of the progesterone receptor (PR) signaling pathway (AID 1346795; active = well fitted inhibition curve with a large enough effect in the signal ratio in the repeat runs, not every such curve was filed as active; the % refers to the signal ratio)
# Procedure, shortened: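 Inhibition of R5020-induced (1 nM final) beta-lactamase reporter signal in PR-UAS-bla HEK293T cells was scored by FRET fluorescence after overnight (16 hr) compound treatment.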
# [19] = qHTS assay to identify small molecule HDAC inhibitors (AID 1259364);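 also: wild-type HCT-116 cells with endogenous class I/II HDAC activity; top concentration of the series differs between compounds; nearly all actives have a fitted effect of over 45% in size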
# Procedure, shortened: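 Read-out: luminescence of HDAC-Glo I/II reagent, 30 min RT, reflecting class I/II deacetylase activity in whole HCT-116 cells pre-exposed 2 h to DMSO-dissolved compounds.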
# [20] = qHTS assay to identify small molecule phospholipidosis (PLD) inducers (AID 1259344; active = well fitted curve in the direction sought with a large enough effect; an effect the other way counts as inactive or inconclusive; also: potency is read from the fitted curve at half-maximal effect)
# Procedure, shortened: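 Quantitative HTS in HepG2: compound plus LipidTOX Red dye for 24 h, paraformaldehyde fixation with Hoechst 33342, widefield high-content imaging; amiodarone as positive and DMSO as negative control.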
# Chain of Androgen receptor (Homo sapiens) (P10275 whole entry, looked up): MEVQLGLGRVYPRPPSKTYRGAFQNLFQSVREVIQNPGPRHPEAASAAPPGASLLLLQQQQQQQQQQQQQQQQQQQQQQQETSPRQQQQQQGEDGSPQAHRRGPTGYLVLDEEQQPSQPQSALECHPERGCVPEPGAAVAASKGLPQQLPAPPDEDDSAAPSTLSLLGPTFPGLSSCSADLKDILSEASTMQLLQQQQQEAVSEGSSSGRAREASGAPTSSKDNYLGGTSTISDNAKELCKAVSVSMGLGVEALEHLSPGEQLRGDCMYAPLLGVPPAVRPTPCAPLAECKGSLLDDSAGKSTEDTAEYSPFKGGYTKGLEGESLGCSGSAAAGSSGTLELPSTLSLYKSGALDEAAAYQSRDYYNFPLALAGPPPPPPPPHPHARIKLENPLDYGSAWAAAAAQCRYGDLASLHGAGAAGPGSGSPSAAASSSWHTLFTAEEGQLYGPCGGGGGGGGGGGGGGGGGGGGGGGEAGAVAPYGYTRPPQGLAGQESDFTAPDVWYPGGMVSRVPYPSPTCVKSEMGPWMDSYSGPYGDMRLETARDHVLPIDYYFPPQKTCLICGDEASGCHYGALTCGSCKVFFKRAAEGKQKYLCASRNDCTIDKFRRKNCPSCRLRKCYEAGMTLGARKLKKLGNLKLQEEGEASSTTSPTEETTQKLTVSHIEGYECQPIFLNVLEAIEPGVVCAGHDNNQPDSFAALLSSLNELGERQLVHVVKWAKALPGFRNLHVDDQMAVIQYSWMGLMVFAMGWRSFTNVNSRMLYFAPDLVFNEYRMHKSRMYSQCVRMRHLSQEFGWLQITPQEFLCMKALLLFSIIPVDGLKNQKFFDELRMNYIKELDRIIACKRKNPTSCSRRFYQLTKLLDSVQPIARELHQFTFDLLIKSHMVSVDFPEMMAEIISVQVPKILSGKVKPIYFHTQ
# Chain of Thyrotropin receptor (Homo sapiens) (P16473 whole entry, looked up): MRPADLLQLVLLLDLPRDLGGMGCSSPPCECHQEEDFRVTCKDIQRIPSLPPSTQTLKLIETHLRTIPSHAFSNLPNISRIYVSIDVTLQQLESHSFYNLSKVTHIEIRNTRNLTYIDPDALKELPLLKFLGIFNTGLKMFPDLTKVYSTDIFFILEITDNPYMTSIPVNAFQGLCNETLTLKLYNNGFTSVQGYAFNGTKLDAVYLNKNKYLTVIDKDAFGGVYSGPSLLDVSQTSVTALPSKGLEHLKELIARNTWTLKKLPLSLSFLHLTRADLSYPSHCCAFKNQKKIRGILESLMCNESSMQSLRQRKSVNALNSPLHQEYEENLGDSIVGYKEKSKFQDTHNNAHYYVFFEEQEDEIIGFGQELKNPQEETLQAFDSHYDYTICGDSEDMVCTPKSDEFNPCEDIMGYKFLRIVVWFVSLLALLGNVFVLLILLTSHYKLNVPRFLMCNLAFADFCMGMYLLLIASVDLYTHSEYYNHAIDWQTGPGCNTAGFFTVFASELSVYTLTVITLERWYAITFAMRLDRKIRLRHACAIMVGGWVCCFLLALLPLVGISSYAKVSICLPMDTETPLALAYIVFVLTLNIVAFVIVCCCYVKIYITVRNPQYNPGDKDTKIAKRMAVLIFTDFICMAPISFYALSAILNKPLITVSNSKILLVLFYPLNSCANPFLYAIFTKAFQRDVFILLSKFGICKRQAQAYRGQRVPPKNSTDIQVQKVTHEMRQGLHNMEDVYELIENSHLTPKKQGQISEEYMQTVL
# Chain of Estrogen receptor (Homo sapiens) (P03372 whole entry, looked up): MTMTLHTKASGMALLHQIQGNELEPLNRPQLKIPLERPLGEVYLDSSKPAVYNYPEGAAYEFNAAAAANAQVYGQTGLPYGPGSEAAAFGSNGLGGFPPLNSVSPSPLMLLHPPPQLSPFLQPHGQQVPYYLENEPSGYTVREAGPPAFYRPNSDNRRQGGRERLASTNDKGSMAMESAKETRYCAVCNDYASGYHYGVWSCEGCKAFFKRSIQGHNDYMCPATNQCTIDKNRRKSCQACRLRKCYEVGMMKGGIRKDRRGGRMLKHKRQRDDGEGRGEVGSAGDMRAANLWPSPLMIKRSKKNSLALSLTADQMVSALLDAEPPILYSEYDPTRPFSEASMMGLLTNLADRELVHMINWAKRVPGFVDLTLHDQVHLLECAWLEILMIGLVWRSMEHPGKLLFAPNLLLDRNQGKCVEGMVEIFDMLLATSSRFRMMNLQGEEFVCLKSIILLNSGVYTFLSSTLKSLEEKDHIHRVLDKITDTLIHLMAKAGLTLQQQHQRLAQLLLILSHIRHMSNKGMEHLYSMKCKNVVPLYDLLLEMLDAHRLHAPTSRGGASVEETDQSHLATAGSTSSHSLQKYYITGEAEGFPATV
# Chain of Progesterone receptor (Homo sapiens) (P06401 whole entry, looked up): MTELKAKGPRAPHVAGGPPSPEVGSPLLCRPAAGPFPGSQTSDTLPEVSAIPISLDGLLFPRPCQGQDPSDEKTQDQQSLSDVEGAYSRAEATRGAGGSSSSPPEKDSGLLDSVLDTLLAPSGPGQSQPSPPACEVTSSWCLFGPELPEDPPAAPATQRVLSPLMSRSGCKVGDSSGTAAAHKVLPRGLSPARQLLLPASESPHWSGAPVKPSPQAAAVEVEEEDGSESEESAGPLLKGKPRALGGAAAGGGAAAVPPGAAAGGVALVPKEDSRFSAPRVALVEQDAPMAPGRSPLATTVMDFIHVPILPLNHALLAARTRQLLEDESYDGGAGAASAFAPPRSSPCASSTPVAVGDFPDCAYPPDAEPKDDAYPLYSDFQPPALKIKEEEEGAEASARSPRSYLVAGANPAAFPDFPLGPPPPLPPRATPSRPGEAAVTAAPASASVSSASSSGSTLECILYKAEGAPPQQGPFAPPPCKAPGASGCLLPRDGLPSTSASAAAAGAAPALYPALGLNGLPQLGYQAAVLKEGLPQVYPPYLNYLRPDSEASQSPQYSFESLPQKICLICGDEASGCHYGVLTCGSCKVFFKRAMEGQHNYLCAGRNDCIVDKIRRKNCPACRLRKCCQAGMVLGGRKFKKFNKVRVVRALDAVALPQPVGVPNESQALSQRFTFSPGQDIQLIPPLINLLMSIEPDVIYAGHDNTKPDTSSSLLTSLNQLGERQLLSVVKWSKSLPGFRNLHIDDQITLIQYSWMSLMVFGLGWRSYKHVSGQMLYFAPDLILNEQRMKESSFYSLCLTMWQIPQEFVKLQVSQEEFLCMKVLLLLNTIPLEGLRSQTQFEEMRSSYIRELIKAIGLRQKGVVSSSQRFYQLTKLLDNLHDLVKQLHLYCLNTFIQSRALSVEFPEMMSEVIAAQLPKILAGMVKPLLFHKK
# Chain of Estrogen receptor beta (Homo sapiens) (Q92731 whole entry, looked up): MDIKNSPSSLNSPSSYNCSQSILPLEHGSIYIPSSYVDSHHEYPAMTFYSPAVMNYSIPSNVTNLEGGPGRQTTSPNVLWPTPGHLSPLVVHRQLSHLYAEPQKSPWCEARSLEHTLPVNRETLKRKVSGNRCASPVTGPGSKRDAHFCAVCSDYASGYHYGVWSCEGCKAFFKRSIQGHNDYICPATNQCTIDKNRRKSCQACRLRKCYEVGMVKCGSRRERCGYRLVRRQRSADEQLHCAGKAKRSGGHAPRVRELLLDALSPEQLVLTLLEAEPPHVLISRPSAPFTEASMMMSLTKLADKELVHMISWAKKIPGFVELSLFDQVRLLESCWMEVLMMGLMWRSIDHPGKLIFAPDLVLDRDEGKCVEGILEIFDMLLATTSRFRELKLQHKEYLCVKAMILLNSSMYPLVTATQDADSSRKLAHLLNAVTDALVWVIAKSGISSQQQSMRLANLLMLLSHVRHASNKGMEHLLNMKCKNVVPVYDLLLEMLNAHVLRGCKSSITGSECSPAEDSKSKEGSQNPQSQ
Compound,Potency [1],outcome [2],Potency [3],Potency [4],outcome [5],Potency [6],Potency [7],Potency [8],Potency [9],Potency [10],Potency [11],Potency [12],Potency [13],Potency [14],Potency [15],Potency [16],outcome [17],Potency [18],Potency [19],Potency [20]
CC(C)(Oc1ccc(Cl)cc1)C(=O)OCCCOC(=O)C(C)(C)Oc1ccc(Cl)cc1,inactive,inactive,inactive,inactive,inactive,inactive,inactive,inactive,inactive,inactive,inactive,inactive,inactive,inactive,29.8 µM (active),inactive,inactive,inactive,–,–
CCCC(=O)OCC,inactive,–,inactive,inactive,inactive,68.6 µM (active),inactive,inactive,inactive,–,–,inactive,inactive,inactive,inactive,inactive,inactive,–,inactive,–
CC(=O)Nc1ccc(/C=N/NC(N)=S)cc1,–,inactive,inactive,inactive,inactive,inactive,–,–,inactive,inactive,–,inactive,–,–,–,inactive,inactive,inactive,inactive,inactive
CN1CCN(C2=Nc3ccccc3Sc3ccc(Cl)cc32)CC1,–,inactive,inactive,inactive,–,inactive,–,inactive,inactive,inactive,inactive,inactive,–,–,inactive,inactive,–,–,inactive,11.2 µM (active)
Cc1ccc(O)c([C@H](CCN(C(C)C)C(C)C)c2ccccc2)c1,–,inactive,inactive,inactive,inactive,–,inactive,inactive,–,26.6 µM (active),–,–,–,–,inactive,–,inactive,inactive,–,inactive
Nc1nc(N)c(-c2ccccc2)s1,–,–,–,inactive,–,inactive,–,–,inactive,inactive,–,inactive,–,–,–,inactive,inactive,–,inactive,inactive
c1ccc(OCc2ccc(CCCN3CCOCC3)cc2)cc1,–,–,–,inactive,inactive,–,inactive,inactive,29.8 µM (active),–,inactive,inactive,inactive,inactive,inactive,–,inactive,–,–,inactive
CCN(CC)C(C)=O,–,inactive,inactive,inactive,inactive,inactive,inactive,inactive,inactive,inactive,–,inactive,–,inactive,inactive,inactive,inactive,inactive,inactive,–
COc1ccccc1OC(=O)Oc1ccccc1OC,–,inactive,inactive,inactive,inactive,inactive,–,inactive,inactive,–,inactive,–,–,inactive,inactive,inactive,inactive,–,–,inactive
